In the library only some 13% were active in any assay of this set; here they are far more common.
Shiga toxin inh: Shiga toxin inhibition; Vero cells, Shiga toxin protein synthesis inhibition reporter; inhibition, % at 38.7 µM; 290,000 tested, 9.2% active; AID 2315; in the data active = inhibition mostly above about 28%, no sharp cut-off; inactive = mostly below about 43%; note: 0% is about no effect
LASV entry inh: Lassa virus entry inhibition. Lassa virus pseudotype entry inhibition, cell reporter. Potency, µM (doses to about 37.9 µM), for the others: at the top dose activity change, negative = inhibition, hits mostly inhibitors. 300,000 tested, 1.2% active; calls by dose curve; tested in HEK293 cells; note: potency is the fitted concentration of half-maximal effect; % is set by controls: 0 for no effect and ±100 for the full control effect; nearly all actives have a fitted effect of over 50% in size
HCV inh: HCV inhibition; 340,000 tested, 3.4% active; Potency, µM (doses to about 41.8 µM), without a hit: at the highest dose activity change, negative = inhibition, most hits filed as inhibitors; Huh7.5.1 HCVcc-Cre infection, luciferase reporter, 44 h; active = well fitted inhibition curve with a large enough effect; inconclusive = small, poorly fitted or top-dose-only effect, or another doubt; inactive = no such curve, though single readings can be large or run the other way; note: potency is the fitted concentration of half-maximal effect; % is set by controls: 0 for no effect and ±100 for the full control effect
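1,000 cells/well; 4 h culture; + compound; + HCVcc-Cre (~0.5 moi); 44 h; luciferase substrate, RT 15 min; read 15 sec.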
FMDV antiviral: blocks foot and mouth disease virus | AID 1159524 | Potency, µM (highest dose often 57.9 µM), for inactives: at the highest dose activity change, negative = inhibition, hits mostly inhibitors | 410,000 tested, 1.2% active | FMDV antiviral cell-based qHTS; calls by dose curve; tested in HEK293T cells; note: read-out not given here; potency is the fitted concentration of half-maximal effect; % is set by controls: 0 for no effect and ±100 for the full control effect; nearly all actives have a fitted effect of over 45% in size
Cycloheximide cs: affects cycloheximide protein synthesis inhibition readout, counter-screen; 300,000 tested, 12% active; max response, %; cell reporter, cycloheximide protein synthesis inhibition counterscreen; AID 2314; in the data active = max response mostly above about 13%, no sharp cut-off; inactive = mostly below about 14%; note: read at 38.3 µM for the half of the compounds with a filed dose; 0% is about no effect
MARV entry inh: inhibitors of Marburg virus binding or cell entry | Marburg virus pseudotyped entry inhibition, cell reporter | Potency, µM (highest dose often 37.8 µM), inactives show top-dose activity change, negative = inhibition, actives largely listed as inhibitors | 300,000 tested, 1.8% active | AID 540276; calls by dose curve; tested in HEK293 cells; note: potency is the fitted concentration of half-maximal effect; % is set by controls: 0 for no effect and ±100 for the full control effect
Numbers without * were called inactive; u = inconclusive; x = not tested or not shown; + = active, no number; [ ] = another dose, or the depositor's remark.

SMILES | Shiga toxin inh | LASV entry inh | HCV inh | FMDV antiviral | Cycloheximide cs | MARV entry inh
O=S(=O)(Cc1cc(-c2ccccc2)no1)c1ccccc1 | 65* | -1%[46.1 µM] | 10% | 30% | 34* | u
C=C(C)CNC(=O)CCc1nnc(C2(c3ccc(Cl)cc3)CCC2)o1 | 75* | x | -7% | 48% | 44* | x
N#Cc1c(NCCCO)nc(-c2ccco2)c2c1CCCC2 | -7 | -14% | 10µM* | -23% | -4 | -10%[46.1 µM]
CCCN(CC(=O)Nc1ccccc1OC)C(=O)c1cc(-c2cccs2)nn1-c1ccccc1 | x | -24% | u | -22% | x | u
Cc1cccc(-n2cnc3sc(C)c(C)c3c2=O)c1 | 20 | 14% | u | 6% | 5 | -5%
CN1CCN(C(=O)c2cc3sc4ccccc4c3s2)CC1 | 49 | -11%[46.1 µM] | -2% | -10% | 39* | -28%[46.1 µM]
Cc1ccc(CN2CCC(c3cc(-c4ccc(Cl)cc4)n[nH]3)CC2)cc1 | -7 | u | 13µM* | u | 0 | u
Cc1nnc(Oc2ccccc2)c2ccccc12 | 47* | -16% | u | 18% | 24* | 21%
O=C(/C=C/c1ccc(OC(F)F)cc1)Nc1cccc(S(=O)(=O)NC2=NCCCCC2)c1 | 57* | 10µM* | u | u | 29* | u
CS(=O)(=O)c1ccc(Cl)c(C(=O)NC2CCSc3ccccc32)c1 (stereo not given) | 37 | -15%[46.1 µM] | 1% | -11% | 22* | 16%[46.1 µM]
COc1cccc(CNC(=O)Nc2cn(CC(C)C)c(=O)c3ccccc23)c1 | x | 14%[46.1 µM] | x | 3% | x | x
COc1ccc(CNC(=O)Nc2ccc(OC)cc2)cc1 | -5 | 23% | 1% | x | -3 | u
O=C1OCC2=C1C(c1ccc3c(c1)OCO3)Sc1ccccc1N2 (stereo not given) | -8 | -12% | u | -29% | 1 | u
Cc1noc(C)c1CCC(=O)Nc1cc(Cl)ccc1C(=O)O | x | x | x | 0% | x | x
COc1ccc(Br)cc1CN(C)CC(=O)NCCc1ccccc1 | -12 | 3% | u | -19% | 1 | -25%[46.1 µM]
Cc1nc(C(=O)N2CCc3c([nH]c4ccccc34)C2c2cc(F)ccc2F)cs1 (stereo not given) | 40* | u | 15% | 11% | 24* | u
Cc1cc(C(=O)Nc2ccccc2[N+](=O)[O-])cs1 | -2 | x | -5% | 69% | 9 | x
Cc1cc(OCC(=O)NCc2ccncc2)c2c(C)cc(=O)oc2c1 | -4 | x | 0% | -16% | -2 | x
O=C(CSc1nc2c(sc3ccccc32)c(=O)n1CCCN1CCCC1)NCc1ccccc1 | -8 | u | u | 14% | -1 | u
O=C(COC(=O)/C=C/c1ccccc1[N+](=O)[O-])Nc1ccc(S(=O)(=O)N2CCOCC2)cc1 | x | 28% | 17% | -6% | x | -5%
COC(C(=O)N/N=C(\C)CC(=O)Nc1ccc(Cl)cc1C)c1ccccc1 (stereo not given) | 16 | x | 8% | -6% | 1 | -24%[46.1 µM]
Cc1nc2cccnc2n1-c1cccc(C(=O)N2CCN(c3ccc(Cl)cc3)CC2)c1 | x | u | x | 13µM* | x | x
COc1ccc2nc(SCc3nc(N)nc(Nc4ccccc4)n3)[nH]c2c1 | 32 | -5% | 4% | -24% | 16 | u
CN(c1ccccc1)S(=O)(=O)c1cccc(NC(=O)CN2C(=O)NC3(CCCCC3)C2=O)c1 | x | x | 3.2µM* | -17% | x | x
O=S(=O)(Nc1cccc(-c2ccc(N3CCOCC3)nn2)c1)c1ccc(F)cc1F | x | 17%[46.1 µM] | x | 28% | x | x
SMILES | Shiga toxin inh | LASV entry inh | HCV inh | FMDV antiviral | Cycloheximide cs | MARV entry inh
CNC(=O)c1cc2c(ccc3ccccc32)o1 | 81* | x | 12% | 71% | 33* | x
CCCCOC(=O)Nc1nnc(SCCOc2ccc(C)cc2)s1 | -5 | 10% | 23% | -22% | -4 | 11%
CCCCNC(=O)Nc1ccccc1C(=O)Nc1ccc(OC)cc1 | -10 | 18% | -24% | 18% | 0 | u
N#C/C(=C/c1ccc(N2CCCCCC2)o1)c1cccc(F)c1 | 4 | 3% | u | -46% | 14 | u
O=C(N/N=C/c1ccc(O)cc1)c1ccncc1 | 21 | -2% | 23% | 10% | 9.8* | 27%
Cc1ccc(NC(=O)C(=O)NCC2CCCO2)cc1C (stereo not given) | 100* | x | -13% | 13% | 31* | x
COCCNC(=O)C1CCCN(C(=O)Cc2cccc3ccccc23)CC1 (stereo not given) | x | x | x | -22% | x | x
COc1ccc(-c2cc(C(F)F)n3ncc(C(=O)Nc4c(C)n(C)n(-c5ccccc5)c4=O)c3n2)cc1 | -10 | 24% | -18% | -17% | -2 | 34%[46.1 µM]
N=c1c(C(=O)NCc2ccco2)cc2c(=O)n3ccccc3nc2n1C1CCCC1 | 2 | -25% | u | 0% | 7 | u
CCCc1c(-c2ccc(O)cc2)nn(-c2ccc(O)cc2)c1-c1ccc(O)cc1 | -17 | 0.29µM* | u | 0% | -10 | u
O=C(O)c1ccc(N/N=C/c2cn(Cc3ccccc3F)c3ccccc23)cc1 | 32 | x | 6% | u | 67* | x
CCCNC(=O)c1cc(C2CCCCN2C(=O)c2ccc3ccccc3c2)on1 (stereo not given) | x | x | x | -7% | x | x
COc1ccc(C(=O)N/N=C/c2ccc(OC(=O)c3ccccc3)cc2)cc1 | 19 | 27% | 10% | 22% | -1 | 0%
CCOC(=O)c1cc(C#N)c(N2CCN(c3ccccn3)CC2)nc1-c1ccccc1 | -1 | u | u | -17% | -1 | u
CC(=O)c1ccc(OC(=O)CCN2c3ccccc3Sc3ccccc32)cc1 | 11 | 3% | 13% | -20% | -2 | 4%
O=C(CCc1nnc(C2(c3ccc(Cl)cc3)CCC2)o1)NC1CC1 | -2 | 0%[46.1 µM] | 17% | 18% | 14* | u
O=C(NC1CCCc2ccccc21)c1ccccc1Br (stereo not given) | -13 | 26% | 9% | x | -3 | 1%
O=[N+]([O-])c1nn(-c2ccc3c(c2)OCCO3)n(O)c1=NCCC1=CCCCC1 | 49 | -2% | -7% | 24% | 25* | 13%
O=C(Nc1ccc(F)cc1)c1c(Cl)nc2ccccn12 | 73* | -10% | 0% | 29% | 31* | u
COc1ccc(N2C(=O)C(CN3CCCCC3)C2c2ccccc2)cc1 (stereo not given) | -12 | x | 0% | -22% | -7 | x
NC(=O)CI | x | -37% | x | x | x | 39%
FC(F)(F)c1ccc(-n2cnc3ccccc32)nc1 | 46* | x | 5% | 27% | 33* | x
S=c1[nH]nc(COc2ccccc2)n1/N=C/c1ccc(Br)s1 | -20 | u | 0% | -10% | -4 | 21%
COc1ccc2[nH]c3c(c2c1)CCN1C(=O)C(CC(=O)NCc2ccco2)C[C@H](C(=O)N2CCCCC2)[C@@]31CCc1ccccc1 (stereo not given in full) | x | x | 0.56µM* | -4% | x | 0%
N#Cc1cnc(Oc2ccc(Cl)cc2)nc1N | 27 | x | 0% | 22% | 19* | x
Cn1c(SCc2cccc(Br)c2)nc2ccccc2c1=O | -5 | x | 22µM* | u | 1 | x
O=C(NN=C(Cc1ccccc1)Cc1ccccc1)c1ccccc1F | 91* | -3% | 18% | 40% | 38* | -1%[46.1 µM]
COc1ccccc1CNC(=O)C(=O)NCC1CCCO1 (stereo not given) | 62* | 14% | 5% | 45% | 24* | 5%
COc1cccc(-n2cnc3sc(C)c(C)c3c2=O)c1 | + | -5% | 12% | -11% | 29* | u

Bioassay records deposited in PubChem BioAssay by National Center for Advancing Translational Sciences (NCATS).
